This is part of a sample that, as a whole, favours compounds with a hit. Of some 83,000 tested, about 20% had one in any assay.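 Step 1: grow cells in 96-well plates. Step 2: add test compound at a single concentration. Step 3: incubate 48 h. Step 4: record percent growth.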 The source made the active and inactive calls.

This experiment deals with NCI-H322M lung. Kind of experiment: NCI-60 one-dose screen, 48 h (100 = growth as untreated, 0 = no growth, -100 = all killed). The conditions noted are these: 10 µM unless noted. How it is done:
Growth inhibition of the NCI-H322M human Non-Small Cell Lung tumor cell line is measured as a screen for anti-cancer activity. Cells are grown in 96 well plates and exposed to the test compound for 48 hours. Compounds are tested at a single concentration, which is 10^-5 M for most compounds. The reported endpoint is percent growth (GI% or GIPRCNT), where numbers from 0 - 100% represent growth inhibition, and numbers from -100% - 0 represent cell death. For example, a value of 40 represents 60% growth inhibition. A value of 0 means no net growth occurred over the course of the experiment. A value of -40 indicates 40% of cells at the beginning of the experiment died by the end of the experiment. A value of -100 means all cells are dead at the end of the experiment.
NCI-60 Human Tumor Cell Lines Screen was performed using the standard one-dose NCI protocol, which is described in more detail at https://dtp.cancer.gov/discovery_development/nci-60/default.htm.
Compounds with GIPRCNT values below 10 were considered active. Activity score was based on GIPRCNT using the following formula: […]
Score is 0 for GIPRCNT values of 100 or above, 50 for GIPRCNT values of 0, and 100 for GIPRCNT values of -100.
For `O=C(N/N=C/c1ccccc1Cl)C(=O)Nc1cccc(C(F)(F)F)c1`, the growth is 108% (inactive).
Next, `CCCCCCC(O)(c1ccc(F)cc1)C(CN1CCOCC1)c1ccccc1` (stereo not given): 74.7% (inactive); `Cn1c(/C=C(\C#N)c2ccccc2)nc2c(N3CCOCC3)nc(Cl)nc21`: 65.9% (inactive).
Next, `CN1C(=O)N(C)C2(c3ccccc3)n3c(s/c(=C\c4ccccc4)c3=O)=NNC12c1ccccc1` (stereo not given): 95.3% (inactive); `O=S(=O)(Nc1ncccn1)c1ccc(NC2Nc3nc4ccccc4nc3S2)cc1` (stereo not given): 97.7% (inactive).
Next, `Cn1c(=O)n(C)c2cc(CNCCNc3ccnc4cc(Cl)ccc34)ccc21`: 95.4% (inactive).
Take `CCCc1c(C)c2sc(=O)[nH]c2[nH]c1=O`: the growth is 111% (inactive).
Next, `NCCOc1ncccc1/C=C1\c2ccccc2-c2ccc([N+](=O)[O-])cc21`: -23.4% (active).
In the case of `Oc1c(CN2CCN(c3ccccc3F)CC2)cc(Br)c2cccnc12` it was 16.7% (inactive).
In the case of `O=C(O)c1cn(C2CC2)c2cc(N3CCN(C(=O)C[n+]4ccccc4)CC3)c(F)cc2c1=O` it was 105% (inactive); in that of `Nc1nc(-c2cnccn2)nn1-c1nc2ccccc2s1`, 103% (inactive); in that of `O=Cc1c(OCc2cnnn2CC(=O)Nc2ccc(Cl)cc2)ccc2ccccc12`, 102% (inactive).
Take `O=C(Nc1ccc(N2CCNCC2)cc1)c1[nH]ncc1Nc1ncnc2sc3c(c12)CCC3`: the growth is -33.2% (active).
On to `NNC(=O)CNC(=O)Nc1n[nH]c(=S)s1`, for which the growth was 103% (inactive).
Next, `O=c1oc2ccc(I)cc2c(=O)n1-c1ccc(F)cc1F`: 9.77% (active).
In the case of `CC(=O)c1ccc(NC(=O)Nc2ccc(S(=O)(=O)Nc3ccc(Cl)nn3)cc2)cc1` it was 95.8% (inactive); in that of `COc1ccc(Cn2c(Br)c3c(c2-c2cc(OC)c(OC)c(OC)c2)CCc2sc(NC(=O)c4ccc(OC)cc4)nc2-3)cc1`, 69.3% (inactive).
Turning to `CCCCCCCCCCOC(=O)c1ccccc1C(=O)OCCCC`, the growth is 108% (inactive).
Next, `COc1ccc2oc(=O)cc(Cn3cc(Cn4cnc5c4c(=O)n(C)c(=O)n5C)nn3)c2c1`: 101% (inactive); `CCCCN1CCN(c2ccc3nc(-c4ccc5nc(-c6ccc(OC)c(OC)c6)[nH]c5c4)[nH]c3c2)CC1`: 10.1% (inactive); `CC[C@@H](C)[C@H](NC(=O)Cn1cc(CNC(=O)[C@@H](NC(=O)OCc2ccccc2)C(C)C)nn1)C(=O)O`: 108% (inactive).
Next, `CCOc1ccccc1CN1CCc2nc3cc(C(C)(C)C)[nH]n3c(=O)c2C1`: 101% (inactive); `O=[N+]([O-])c1cc2c(ccc3occc32)o1`: 61% (inactive); `COc1cc2c(cc1OC)C(=O)C(CC1CCN(C(=O)Nc3ccc(C)cc3)CC1)C2` (stereo not given): 95.7% (inactive).
In the case of `NCCOc1ncccc1/C=C1\c2ccccc2-c2ccc(F)cc21` it was 48.4% (inactive); in that of `COc1cc(CNC(=O)c2ccsc2Nc2ccnc(C(F)(F)F)c2)ccc1O`, 95.3% (inactive).
As for `O=C(c1nc2ccccc2[nH]1)C1[C@@H](c2cccc(O)c2)C2CC3CCCCC3N2[C@@]12C(=O)Nc1cc(Cl)ccc12` (stereo not given in full), the growth is 61.6% (inactive).
Next, `CCCCNc1nc(NC(C)(C)C)nc(NC(C)(C)C)n1`: 97.8% (inactive); `FC(F)(F)c1cccc(CNC2CCN(CCc3ccccc3)CC2)c1`: 84% (inactive); `COc1ccc(C2NCCc3c2[nH]c2ccccc32)cc1CN1CCN(c2ccc(F)cc2)CC1` (stereo not given): 78.5% (inactive).
Next, `N#C/C(=C\c1c(-c2ccccc2)[nH]c2ccccc12)S(=O)(=O)c1ccccc1`: 60% (inactive); `O=c1c2cc(F)ccc2sc2c(NCCCNCCO)nc3ccc(Cl)cc3c12`: 79.2% (inactive).
In the case of `CCN1C(=O)N(CC)C2C1NC(=S)N2/N=C/C=C/c1ccccc1OC` (stereo not given) it was 43.9% (inactive); in that of `C1=CC2(C=C1)OC21CCC2(C=CC3(C2)OC3C2CCCCC2)CC1` (stereo not given), 105% (inactive).
Turning to `O=c1oc2ccc(-c3ccc(F)cc3F)cc2c(=O)n1-c1cccc(C(F)(F)F)c1`, the growth was 4.41% (active).
For `O=c1oc2ccc(I)cc2c(=O)n1-c1ccc(Cl)cc1F`, the growth is 5.32% (active).
In the case of `O=C(Nc1ccc(-c2nc3ccc(NC(=O)c4ccc(Cl)cc4)cc3[nH]2)cc1)c1ccc(Cl)cc1` it was 10.4% (inactive).
In the case of `COc1cc(/C=C/C(=O)c2c(C)nc3ccccc3c2/C=C/c2ccccc2)cc(OC)c1OC` it was 21% (inactive).
In the case of `COc1ccc(/C=c2\sc3n(c2=O)NC2C(N=3)N(C)C(=O)N2C)cc1` (stereo not given) it was 92% (inactive).
As for `CCOC(=O)C1=C(C)N=c2s/c(=C\c3cc(Cl)ccc3O)c(=O)n2C1c1ccc(OC)cc1` (stereo not given), the growth is 104% (inactive).

The values above are taken from PubChem BioAssay (NCI).
